From PubChem BioAssay
Several values for one entry are separate records, joined by “and”; a condition that tells them apart may be missing. Equal values may be shown once.

Experiments:
[1] = test system: Botulinum neurotoxin type F light chain protease (Clostridium botulinum); assay: Clostridium botulinum type F light chain protease inhibitors, microsphere substrate cleavage, validation (AID 588459); details: multiplex microsphere protease substrate cleavage assay, flow cytometry; at 10 µM; hits give high values
[2] = biological target: Botulinum neurotoxin type A (Clostridium botulinum) (UniProt P0DPI0); assay: BoNT/A light chain protease inhibitors, biochemical, multiplex microsphere flow cytometry, validation set (AID 588460); details: at 10 µM, hits give high values
Chain of Botulinum neurotoxin type A (Clostridium botulinum) (P0DPI0 whole entry, looked up): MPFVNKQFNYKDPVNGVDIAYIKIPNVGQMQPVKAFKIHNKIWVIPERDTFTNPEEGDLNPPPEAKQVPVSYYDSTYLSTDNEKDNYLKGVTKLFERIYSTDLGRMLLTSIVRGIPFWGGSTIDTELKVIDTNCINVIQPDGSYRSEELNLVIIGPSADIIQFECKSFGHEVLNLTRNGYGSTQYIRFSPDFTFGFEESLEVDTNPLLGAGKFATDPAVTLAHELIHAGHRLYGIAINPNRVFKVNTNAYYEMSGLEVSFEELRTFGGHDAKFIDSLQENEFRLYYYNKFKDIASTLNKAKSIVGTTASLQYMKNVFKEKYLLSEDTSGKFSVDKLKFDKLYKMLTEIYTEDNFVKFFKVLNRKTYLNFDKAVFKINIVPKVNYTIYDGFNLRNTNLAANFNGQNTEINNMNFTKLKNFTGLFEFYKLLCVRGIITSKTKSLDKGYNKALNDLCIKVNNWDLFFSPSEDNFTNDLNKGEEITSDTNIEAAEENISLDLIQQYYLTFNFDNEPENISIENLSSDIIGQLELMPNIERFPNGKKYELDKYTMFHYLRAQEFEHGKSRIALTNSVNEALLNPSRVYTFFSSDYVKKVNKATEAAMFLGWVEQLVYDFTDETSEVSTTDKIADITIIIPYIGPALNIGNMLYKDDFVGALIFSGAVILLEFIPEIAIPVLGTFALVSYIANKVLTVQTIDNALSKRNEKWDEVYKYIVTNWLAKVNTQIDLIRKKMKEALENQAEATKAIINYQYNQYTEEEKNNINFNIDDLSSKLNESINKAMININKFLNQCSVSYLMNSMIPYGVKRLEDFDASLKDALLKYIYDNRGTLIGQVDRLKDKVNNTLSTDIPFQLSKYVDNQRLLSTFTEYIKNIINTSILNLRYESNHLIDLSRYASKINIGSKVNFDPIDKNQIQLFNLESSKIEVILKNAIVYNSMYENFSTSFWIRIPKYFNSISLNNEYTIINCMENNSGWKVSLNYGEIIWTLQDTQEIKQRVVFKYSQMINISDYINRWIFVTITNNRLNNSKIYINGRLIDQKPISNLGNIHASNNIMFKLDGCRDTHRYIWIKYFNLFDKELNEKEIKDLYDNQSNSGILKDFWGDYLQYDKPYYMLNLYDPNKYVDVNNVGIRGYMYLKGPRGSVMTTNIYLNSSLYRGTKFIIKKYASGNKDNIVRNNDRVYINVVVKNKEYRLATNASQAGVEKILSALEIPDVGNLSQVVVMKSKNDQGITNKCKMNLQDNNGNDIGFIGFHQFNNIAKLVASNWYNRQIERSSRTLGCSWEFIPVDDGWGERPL

[3] = biological target: Lethal factor (Bacillus anthracis) (UniProt P15917); assay: Bacillus anthracis lethal factor inhibition, microsphere flow cytometry protease assay, validation at 10 µM (AID 588461); details: multiplex microsphere protease cleavage assay, hits give high values
Chain of Lethal factor (Bacillus anthracis) (P15917 whole entry, looked up): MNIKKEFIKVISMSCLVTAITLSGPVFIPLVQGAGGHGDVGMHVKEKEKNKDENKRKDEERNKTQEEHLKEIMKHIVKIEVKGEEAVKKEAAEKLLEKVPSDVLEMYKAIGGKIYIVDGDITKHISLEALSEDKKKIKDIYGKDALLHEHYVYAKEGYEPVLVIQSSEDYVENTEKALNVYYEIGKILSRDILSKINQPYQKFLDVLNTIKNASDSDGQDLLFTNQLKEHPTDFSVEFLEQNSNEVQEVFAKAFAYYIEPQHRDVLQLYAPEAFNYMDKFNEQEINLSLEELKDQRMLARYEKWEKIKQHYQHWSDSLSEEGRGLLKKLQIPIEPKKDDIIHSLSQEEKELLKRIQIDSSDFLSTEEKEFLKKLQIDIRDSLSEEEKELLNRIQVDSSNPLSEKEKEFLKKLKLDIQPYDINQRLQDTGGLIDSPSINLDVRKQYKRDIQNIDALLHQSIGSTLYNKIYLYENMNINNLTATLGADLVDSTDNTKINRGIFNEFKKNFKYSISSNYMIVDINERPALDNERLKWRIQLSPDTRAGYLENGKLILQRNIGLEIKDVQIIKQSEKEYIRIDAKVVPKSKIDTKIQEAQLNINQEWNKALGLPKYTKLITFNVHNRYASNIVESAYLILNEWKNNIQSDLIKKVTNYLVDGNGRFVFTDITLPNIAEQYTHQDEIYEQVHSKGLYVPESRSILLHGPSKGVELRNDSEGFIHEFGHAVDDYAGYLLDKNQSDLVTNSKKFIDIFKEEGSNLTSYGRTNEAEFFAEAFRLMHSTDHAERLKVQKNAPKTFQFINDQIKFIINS

Measured: inhibition

N/C(=N\OC(=O)c1ccc(Br)o1)c1ccccn1
inactive: [1] -0.2% | [2] -0.3% | [3] 0.7%

Cc1cc(O)c(C(=O)Cc2csc(C)n2)c(O)c1
inactive: [1] -5.7% | [2] -2.4% | [3] 0.7%

N=c1nc(N2CCCCC2)cc(N)n1O
inactive: [1] -2.3% | [2] -0.7% | [3] 0.9%

CC(=O)N1CCN(c2ccc(OC[C@H]3CO[C@](Cn4ccnc4)(c4ccc(Cl)cc4Cl)O3)cc2)CC1
inactive: [1] -2.2% | [2] -1.1% | [3] -3.1%

O=C(O)CCSCCC(=O)O
inactive: [1] 1.3% | [2] -1.1% | [3] -7.4%

CC(C)C(=O)Nc1c(O)c2ccccc2[nH]c1=O
inactive: [1] 3.5% | [2] -0.8% | [3] 1.1%

COc1ccc(CC(=O)c2c(O)cc(O)cc2O)cc1OC
inactive: [1] 0% | [2] 1.7% | [3] -2.8%

CCC(C)NCCOc1ccccc1C (stereo unspecified)
inactive: [1] 1.2% | [2] -0.1% | [3] 5.2%

CSCC[C@H](NC(=O)Nc1ccc(C)cc1C)C(=O)O
inactive: [1] -2.1% | [2] 1.4% | [3] 0.5%

C=C(CC)C(=O)c1ccc(OCC(=O)O)c(Cl)c1Cl
inactive: [1] -6.2% | [2] -2.2% | [3] -10.3%

Nc1ccc(-c2nc3ncccc3o2)c(Cl)c1
inactive: [1] -2.1% | [2] -1.8% | [3] -10.9%

Cc1ccc(C(=O)COC(=O)c2cccc(N3C(=O)c4c(C)nc5ccccc5c4C3=O)c2)cc1C
inactive: [1] -1.2% | [2] -1.1% | [3] -0.1%

COc1ccc([C@H]2[C@H](C(=O)OC(C)(C)C)N3N=Cc4ccccc4C3C23C(=O)c2ccccc2C3=O)cc1OC (stereo partly specified)
inactive: [1] -0.2% | [2] 0.5% | [3] -5.5%

COc1ccc2oc(=O)c(-c3nc(C)cs3)cc2c1
inactive: [1] 2.9% | [2] 1.9% | [3] -0.1%

N#Cc1cc2c([nH]c1=O)CCCC2
inactive: [1] -0.1% | [2] -0.6% | [3] 2.6%

OCCN(CCO)c1ccc2ccccc2c1
inactive: [1] -1.3% | [2] -1.2% | [3] -6.6%

O=C(O)C1[C@H]2C(=O)N(C3CCCC3)C[C@]23C=C[C@H]1O3 (stereo partly specified)
inactive: [1] 6.7% | [2] 1.3% | [3] 5.6%

O=C(O)C(O)c1ccccc1 (stereo unspecified)
inactive: [1] 1.5% | [2] -1.4% | [3] 1.3%

CCCCCCCCCC(=O)OCC(O)CO (stereo unspecified)
inactive: [1] -3.5% | [2] -2% | [3] -4.5%

COc1ccc(OC(C)C(=O)Nc2ccc([N+](=O)[O-])cc2)cc1 (stereo unspecified)
inactive: [1] 4% | [2] 1.9% | [3] -0.5%

CC1(C)CC(=O)C(C(=O)CCCCC(=O)C2C(=O)CC(C)(C)CC2=O)C(=O)C1
inactive: [1] 1.2% | [2] 0.8% | [3] -5.7%

CCN(CC)CCCNC(=O)C1c2ccccc2Oc2ccccc21
inactive: [1] 4.2% | [2] 0.7% | [3] -0.4%

CCOC(=O)C1=C(C)NC(C)=C(C(=O)OC)C1c1cccc([N+](=O)[O-])c1 (stereo unspecified)
inactive: [1] -1.6% | [2] 0.4% | [3] -10%

CC(C)Oc1ccc(C2CC(=O)N(c3ccc(C(=O)O)cc3)C2=O)cc1 (stereo unspecified)
inactive: [1] 2.1% | [2] -0.7% | [3] -6.7%

C=CCC1(Cl)C(=O)C(Cl)=C(N2CCOCC2)C1(OC)OC (stereo unspecified)
inactive: [1] -1.2% | [2] -1.2% | [3] 0%

CN(C)CCCN1c2ccccc2Sc2ccc(Cl)cc21
inactive: [1] -3.6% and 2.8% | [2] 0.6% | [3] -0.5% and 0.1%

CCOC(=O)c1c(O)c2c([nH]c1=O)CCCC2
inactive: [1] 2.3% | [2] -1.4% | [3] -3.9%
